Compound activity from PubChem.
Tau ThT inhib: qHTS for Inhibitors of Tau Fibril Formation, Thioflavin T Binding; 270,000 tested, 2.1% active; recombinant tau K18 P301L, heparin-induced fibrillization, ThT fluorescence; Potency, µM (top dose mostly 57.4 µM), for inactives: at the highest dose activity, negative = inhibition, most hits filed as inhibitors; Microtubule-associated protein tau (Homo sapiens), P10636; note: potency is the fitted concentration of half-maximal effect; nearly all actives have a fitted effect of over 55% in size
Target sequence (P10636 561-689 P618L limits assumed): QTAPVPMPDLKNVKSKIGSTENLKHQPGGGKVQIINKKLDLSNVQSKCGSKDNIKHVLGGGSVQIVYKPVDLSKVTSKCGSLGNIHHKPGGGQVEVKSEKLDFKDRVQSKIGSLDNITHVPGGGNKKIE
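Using a mix of unlabeled (15 uM) and Alexa 594-labeled (0.24 uM) tau K18 P301L, heparin-triggered fibrillization over 6 hr at 37 C was scored by ThT fluorescence.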
Tau FP inhib: qHTS for Inhibitors of Tau Fibril Formation, Fluorescence Polarization; 280,000 tested, 0.39% active; Microtubule-associated protein tau (Homo sapiens), P10636; K18 P301L tau heparin fibrillization, Alexa594 FP, 6 h; Potency, µM (doses to about 57.7 µM), for inactives: at the highest dose activity, negative = inhibition, hits mostly inhibitors; note: potency is the fitted concentration of half-maximal effect; nearly all actives have a fitted effect of over 55% in size
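Compound effects on tau fibrillization are measured by Alexa 594 fluorescence polarization (ex 555, em 632 nm). K18 P301L tau is used at 15 uM with 0.24 uM labeled tracer, and 20 uM heparin induces aggregation over 6 hr at 37 C.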
FBPA coupling cs: qHTS Assay for Inhibitors of Fructose-1,6-bisphosphate Aldolase from Giardia Lamblia: Coupling assay counterscreen. coupling enzyme system counterscreen, AmpLite Red fluorescence. activity change, negative = inhibition, % at 58.2 µM, hits read low. 290,000 tested, 0.67% active; in the data active = activity change below about -30%
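Coupling enzymes only (glyceraldehyde-3-phosphate) + compound, at 57.5 uM final, 10 min RT; add substrate/coupling/AmpLite Red mix, 20 min RT; fluorescence ex 525/em 598 nm. Actives flag coupling-system interference.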
G9a inh: qHTS Assay for Inhibitors of Histone Lysine Methyltransferase G9a | Histone-lysine N-methyltransferase EHMT2 (Homo sapiens), Q96KQ7 | G9a H3K9 monomethylation, AlphaScreen, 2 h | Potency, µM (series often up to 102 µM), for the others: at the top dose activity, negative = inhibition, most hits filed as inhibitors | 350,000 tested, 8.8% active | AID 504332, 2011; note: potency is the fitted concentration of half-maximal effect; nearly all actives have a fitted effect of over 75% in size
Target sequence (Q96KQ7 913-1193 limits assumed): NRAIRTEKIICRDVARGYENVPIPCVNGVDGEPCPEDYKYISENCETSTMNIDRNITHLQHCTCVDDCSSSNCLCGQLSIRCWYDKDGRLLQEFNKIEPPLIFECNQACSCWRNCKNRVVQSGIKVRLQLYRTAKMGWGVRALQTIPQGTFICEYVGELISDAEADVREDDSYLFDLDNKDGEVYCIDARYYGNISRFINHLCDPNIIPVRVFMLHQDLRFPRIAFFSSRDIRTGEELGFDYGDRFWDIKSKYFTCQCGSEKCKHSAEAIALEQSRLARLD
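AlphaScreen detection with an anti-monomethyl H3K9 antibody quantified product after a 2 h room-temperature reaction containing 500 nM biotinylated H3K9 peptide, 20 µM SAM and 20 nM enzyme, which had been preincubated 15 min with compound.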
Sfp inh: qHTS Assay for Inhibitors of Bacillus subtilis Sfp phosphopantetheinyl transferase (PPTase) | Biochemical Sfp PPTase activity, qHTS | AID 1490, 2009 | 310,000 tested, 3.5% active | Potency, µM, inactives show largest response in the series, negative = inhibition, actives largely listed as inhibitors | 4'-phosphopantetheinyl transferase ffp (Bacillus subtilis), Q9F4F7;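 note: the enzyme is Sfp with the accession as filed and its product quenches rhodamine fluorescence; potency is the fitted concentration of half-maximal effect; 0% = enzyme reaction without inhibitor and -100% = no enzyme wells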
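Buffer: 50 mM Hepes-Na pH 7.6, 10 mM MgCl2, 0.01% Nonidet P-40, 0.01% BSA. Enzyme 15 nM, pre-exposed to compound 15 min; substrates then added and fluorescence change tracked over 30 min.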
Tau fluor cs: Counterscreen qHTS for Inhibitors of Tau Fibril Formation, Fluorescence Polarization; AID 1463, 2008; 280,000 tested, 0.93% active; tau K18 P301L (four-repeat tau fragment) Alexa594 fluorescence, heparin fibrillization; Potency, µM (series often up to 57.7 µM), for the others: top-dose activity change, negative = decrease; note: potency is the fitted concentration of half-maximal effect; nearly all actives have a fitted effect of over 55% in size
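Human K18 P301L tau (15 uM unlabeled plus 0.24 uM Alexa 594-labeled, final) in 100 mM sodium acetate pH 7 was mixed with compound and 20 uM heparin and incubated 6 hr at 37 C.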
* marks the source's active call; other numbers are inactive results; ? = inconclusive; . = no result given; [ ] = another dose, or the depositor's remark. Most compounds without a hit are left out; they make up all but 11% or so of the library. Unless noted, calls come from the whole dose curve; as a rule, active = well fitted curve in the direction sought with a large enough effect; inconclusive = small, poorly fitted or top-dose-only effect, or another doubt; inactive = no such curve, though single readings can be large; an effect the other way counts as inactive or inconclusive. Unless noted, % is set by controls: 0 for no effect and ±100 for the full control effect.

SMILES	Tau ThT inhib	Tau FP inhib	FBPA coupling cs	G9a inh	Sfp inh	Tau fluor cs
COc1ccccc1CN1CCCC2(CCN(C(=O)c3cnccn3)CC2)C1	.	.	3	6%[12.7 µM]	20%	.
CC(C)(C)Cc1nnc(NC(=O)Cc2ccc([N+](=O)[O-])cc2)s1	-7%	-2%	3	10µM*	40µM*	-9%
CC(=O)c1cccc(NC(=O)C(Cc2ccccc2)NS(=O)(=O)c2ccc(Br)s2)c1 (centres undefined)	0%	?	.	7%[59 µM]	.	-17%
C=CCOc1ccc(C2/C(=C(\O)c3ccc4c(c3)CC(C)O4)C(=O)C(=O)N2CCN2CCOCC2)cc1OCC (centres undefined)	.	.	7	20µM*	-9%	.
COc1ccc(COc2ccsc2C(=O)Nc2ccc(Cl)c(Cl)c2)cc1	-14%	-11%	1	-7%	56µM*	-13%
COc1cc(CC(=O)OCC(=O)NCC(C)C)cc(OC)c1OC	-4%	4%	-1	39%	4%	2%
O=C(c1ccco1)C(O)c1ccco1 (centres undefined)	.	.	-1	50µM*	12%	.
CC(C)CCN(CC(=O)NCc1ccc(F)cc1)S(=O)(=O)c1ccccc1F	.	.	0	18%	6%	.
CCOCC(=O)Nc1nnc(COc2ccc(Cl)cc2)s1	?	-11%	5	4µM*	28µM*	-18%
CCSCCNC(=O)c1cc(-n2cnnc2)ccc1Cl	-8%	6%	2	2.5µM*	-1%	3%
C/C(=N\Nc1nc2ccccc2[nH]1)c1ccc(Cl)s1	?	5%	-5	20µM*	-10%	?
COc1cccc(NC(=O)c2c(C(=O)Nc3ccccc3)sc3nc(C)cc(=O)n23)c1	-10%	-11%	.	-33%[59 µM]	.	-22%
O=S(=O)(Nc1ccc(N2CCCCC2)cc1)c1ccc(F)cc1F	-17%	5%	-4	45µM*	-25%	-14%
Cc1ccc(C)c(S(=O)(=O)N2CCN(C(=O)/C=C/c3ccco3)CC2)c1	.	.	.	-21%[12.7 µM]	.	.
COc1cccc(C(=O)N2CCN(Cc3ccccc3[N+](=O)[O-])CC2)c1	0%	-1%	-1	11µM*	-9%	-1%
COc1ccc(-c2cc(C(F)(F)F)nc(SCC(=O)N3CCCCC3)n2)cc1OC	-14%	-1%	.	-2%[59 µM]	.	-7%
Cc1cccc(N2CCN(Cc3ccc(Br)o3)CC2)c1C	.	.	-2	25µM*	-14%	.
O=c1c2cc(N3CCOCC3)ccc2[nH]c(=S)n1Cc1ccccc1Cl	-14%	8%	-10	42%[59 µM]	?	-28%
Cc1nc(NC2CCCCC2)c2nc(-c3ccccc3)n(CCCN3CCCCC3C)c2n1 (centres undefined)	-2%	4%	-1	.	16%	-9%
O=C(CSc1n[nH]c(-c2ccccc2)n1)N1CCN(c2ccccc2F)CC1	?	-3%	.	10%[59 µM]	.	-29%
CCN(CC)C(=O)CSc1n[nH]c(=S)n1N	-16%	?	-11	.	50µM*	-9%
O=C(Nc1ccc(N2CCCC2)c(S(=O)(=O)Nc2cccc(C(F)(F)F)c2)c1)c1cccs1	-13%	7%	-5	-18%[59 µM]	7%	10µM*[quencher]
O=C1/C(=C/c2ccc(F)cc2)CCC1C1CCCC1 (centres undefined)	-10%	-2%	1	0%[59 µM]	0%	-5%
O=C(Cn1c(=O)c2cccn2c2ccccc21)NCCc1ccccc1	18%	14µM*	.	-1%[59 µM]	18%	?
O=C(NNC(=O)c1cc(Cl)ccc1O)c1cccc(S(=O)(=O)N2CCOCC2)c1	.	.	.	77%[2.33 µM]	.	.
SMILES	Tau ThT inhib	Tau FP inhib	FBPA coupling cs	G9a inh	Sfp inh	Tau fluor cs
CCOC(=O)C1CCN(Cc2ccc(OCc3ccccc3)c(OC)c2)CC1	.	.	2	50µM*	13%	.
Cc1cc(C)c(NC(=O)C(C)n2nc(C)c3sc4ccccc4c3c2=O)c(C)c1 (centres undefined)	-12%	-12%	.	10%[59 µM]	.	-15%
C/C(=N\Nc1nc2ccccc2[nH]1)c1ccc(C)o1	?	10%	-3	3%[59 µM]	14%	-23%
COCCn1c(Br)nc2c1c(=O)n(C)c(=O)n2C	4%	1%	1	10%	10%	4%
CCc1cccc(NC(=O)CSc2ncc3c(n2)-c2ccc(Cl)cc2N(Cc2ccccc2)S3(=O)=O)c1	8%	?	.	-15%[59 µM]	.	-25%
Cc1ccc(NC(=O)Cn2c(=O)n(Cc3ccco3)c(=O)c3sc4ccccc4c32)cc1C	-4%	-7%	.	-5%[59 µM]	.	-26%
Cc1cccc(C)c1NCC(=O)N1CCN(Cc2ccccc2)CC1	.	.	2	20%[2.33 µM]	10%	.
CCCN(C(=O)COC(=O)Cn1c(=O)oc2ccccc21)c1c(N)n(Cc2ccccc2)c(=O)[nH]c1=O	.	.	.	12%[2.33 µM]	.	.
Cc1c(Cl)cccc1NC(=O)CCn1c(=O)c2cccn2c2ccccc21	-1%	3%	.	5%[59 µM]	.	-3%
COc1cccc(C(=O)Nc2ccccc2-c2nnc(-c3ccc(C(C)(C)C)cc3)o2)c1	-15%	-16%	.	-1%[59 µM]	.	-25%
CCOc1ccc(NC(=O)CN(C)C(=O)CN2C(=O)NC3(CCCC3)C2=O)cc1OCC	.	.	.	56µM*	.	.
CC1(C)CC(=O)c2sc(NS(=O)(=O)c3ccc(Br)cc3)nc2C1	0%	2%	2	50µM*	-3%	1%
CCOC(=O)C1CCN(S(=O)(=O)c2c(C)[nH]c(C)c2C(=O)N2CCCCC2)CC1	.	.	0	-11%	17%	.
CCCc1ccc(OCC(O)CN2CCN(c3ccccn3)CC2)cc1 (centres undefined)	.	.	.	50µM*	12%	.
COc1ccc(CN(CCc2ccccc2)Cc2ccccc2)cc1OC	.	.	0	?	-36%	.
C/C(=N\NC(=O)c1ccccc1)c1ccc(N2CCOCC2)cc1	?	-17%	-2	15%[59 µM]	-14%	-14%
CCN(CC)c1nc2c3c(nc4c(c3c1C#N)CC(=O)N4c1ccc(Cl)cc1)NC(C)=N2	16µM*	?	-2	35µM*	?	?
CCOc1ccc2c(c1)-c1c(ssc1=S)C(C)(C)N2C(=O)c1ccco1	?	-8%	0	11µM*	1%	?
